Assay [1] in a line: Caspase-3/7 induction in HepG2 cells by small molecules, qHTS assay (AID 1346978). Also: % is scaled to controls: 0 for no effect and ±100 for the full control effect; nearly all actives have a fitted effect of over 15% in size. An outline of the steps:
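Wild-type HepG2 cells, 2,000/well, settled 5 hr at 37 C and 5% CO2, then compound-treated for 17 hr; caspase-3/7 activity read by luminescent Caspase-Glo 3/7 after 30 min at room temperature.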
(In general: qHTS replaces the single test concentration by a dilution series.)

Assay [2] in a line: Caspase-3/7 induction in CHO-K1 cells by small molecules, qHTS cell viability counter screen (AID 1346979). Also: nearly all actives have a fitted effect of over 35% in size. Also: potency is read from the fitted curve at half-maximal effect. An outline of the steps:
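Multiplexed with Caspase-Glo 3/7 in CHO-K1 cells, this counter screen added CellTiter-Fluor after 16hr of compound exposure and recorded fluorescence 1hr later.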

The nature of assay [3]: Caspase-3/7 induction in CHO-K1 cells by small molecules, qHTS assay (AID 1346980). Also: % is scaled to controls: 0 for no effect and ±100 for the full control effect; nearly all actives have a fitted effect of over 15% in size. An outline of the steps:
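Wild-type CHO-K1 cells exposed to compounds for 17hr at 37 C, 5% CO2. Caspase-3/7 activity then measured by Caspase-Glo 3/7 luminescence after 30min at room temperature.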

Assay [4] is described as follows: Caspase-3/7 induction in HepG2 cells by small molecules, qHTS cell viability counter screen (AID 1346981). Also: nearly all actives have a fitted effect of over 30% in size. Also: potency is read from the fitted curve at half-maximal effect. Put shortly: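 Wild-type HepG2 cells, 2,000/well, settled 5 hr at 37 C, 5% CO2 before compound addition. Viability read by CellTiter-Fluor fluorescence, reagent added after 16 hr compound exposure, then 1 hr at 37C, in the same wells as the caspase read.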

The target of assay [5] is Nuclear receptor subfamily 1 group I member 2 (Homo sapiens) (UniProt O75469). Nature of the assay: Human pregnane X receptor (PXR) small molecule agonists, qHTS assay (AID 1346982). Also: nearly all actives have a fitted effect of over 35% in size. Also: potency is read from the fitted curve at half-maximal effect. As to activation: % is scaled to controls: 0 for no effect and ±100 for the full control effect. Put shortly: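 PXR-Luc HepG2 reporter cells (CYP3A4-driven luciferase) in 5% charcoal-stripped FBS medium, plated 5 h before compound addition, then treated 24 h at 37C. Luciferase read by ONE-Glo luminescence after 30 min at room temperature.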
Chain of Nuclear receptor subfamily 1 group I member 2 (Homo sapiens) (O75469 whole entry, looked up): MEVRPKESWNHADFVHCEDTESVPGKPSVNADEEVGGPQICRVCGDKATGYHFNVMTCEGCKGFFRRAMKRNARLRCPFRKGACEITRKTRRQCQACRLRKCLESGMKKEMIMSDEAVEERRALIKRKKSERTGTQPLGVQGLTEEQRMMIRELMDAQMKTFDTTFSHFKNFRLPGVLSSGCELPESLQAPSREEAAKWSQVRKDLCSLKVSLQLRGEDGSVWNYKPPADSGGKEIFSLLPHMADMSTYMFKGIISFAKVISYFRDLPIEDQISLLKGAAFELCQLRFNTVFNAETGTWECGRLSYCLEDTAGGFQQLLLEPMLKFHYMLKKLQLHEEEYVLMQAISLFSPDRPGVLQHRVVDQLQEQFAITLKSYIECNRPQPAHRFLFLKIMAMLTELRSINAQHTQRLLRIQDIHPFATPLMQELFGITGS

Assay [6] addresses Cytochrome P450 2D6 (Homo sapiens) (UniProt P10635). The assay is described as follows: Cytochrome P450 Family 2 Subfamily D Member 6 (CYP2D6) small molecule antagonists: luciferase reporter qHTS assay (AID 1671196). Also: potency is read from the fitted curve at half-maximal effect; nearly all actives have a fitted effect of over 50% in size. Put shortly: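 Cell-free P450-Glo system: CYP2D6 with proluciferin substrate was pre-incubated with compound for 10 min, then reacted with NADPH regeneration for 1 h at room temperature. Luciferin product was detected after 20 min, and data were reported as relative luminescence units.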
On the technique in general: A reporter such as luciferase makes a cellular process visible.

Assay [7] concerns the target Cytochrome P450 2C19 (Homo sapiens) (UniProt P33261). Nature of the assay: Cytochrome P450 Family 2 Subfamily C Member 19 (CYP2C19) small molecule antagonists: luciferase reporter qHTS assay (AID 1671197). Also: nearly all actives have a fitted effect of over 65% in size. Also: potency is read from the fitted curve at half-maximal effect. An outline of the steps:
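Luminescent readout of CYP2C19 activity: luciferin product detected 20 min after adding detection reagent. Before that, compound and enzyme-substrate mix preincubated 10 min at room temperature; NADPH-regenerating system started a 1 h, 37C reaction. Ketoconazole as positive control.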

In assay [8] the target is Cytochrome P450 2C9 (Homo sapiens) (UniProt P11712). Nature of the assay: Cytochrome P450 Family 2 Subfamily C Member 9 (CYP2C9) small molecule antagonists: luciferase reporter qHTS assay (AID 1671198). Also: nearly all actives have a fitted effect of over 50% in size. Also: potency is read from the fitted curve at half-maximal effect. Put shortly:
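P450-Glo proluciferin substrate with CYP2C9 enzyme; 10 min RT preincubation, then NADPH regeneration 1 h at 37C; luciferin detection reagent 20 min RT, luminescence in relative luminescence units.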

The target of assay [9] is Cytochrome P450 1A2 (Homo sapiens) (UniProt P05177). Nature of the assay: Cytochrome P450 Family 1 Subfamily A Member 2 (CYP1A2) small molecule antagonists: luciferase reporter qHTS assay (AID 1671199). Also: nearly all actives have a fitted effect of over 50% in size. Also: potency is read from the fitted curve at half-maximal effect. Put shortly:
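P450-Glo CYP1A2 enzyme–proluciferin substrate mix with compound 10 min at room temperature, then NADPH regeneration 1 h at room temperature. Luciferin detection reagent added, luminescence read after 20 min; furafylline positive control.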

Assay [10] can be described thus: Human pregnane X receptor (PXR) small molecule agonists, qHTS cell viability counter screen (AID 1346977). Also: % is scaled to controls: 0 for no effect and ±100 for the full control effect; nearly all actives have a fitted effect of over 50% in size. Put shortly: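 After a 5hr pre-incubation, PXR-Luc HepG2 cells received compounds plus positive control in DMSO and were kept 24hr at 37C. Cell viability was quantified by fluorescence from CellTiter-Fluor added for the final hour.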
Assay [11] concerns the target Cytochrome P450 3A4 (Homo sapiens) (UniProt P08684). Nature of the assay: Cytochrome P450 Family 3 Subfamily A Member 4 (CYP3A4) small molecule antagonists: luciferase reporter qHTS assay (AID 1671201). Also: nearly all actives have a fitted effect of over 50% in size. Also: potency is read from the fitted curve at half-maximal effect. Put shortly:
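Room-temperature assay throughout: 10 min compound–enzyme/substrate preincubation, 1 h reaction after NADPH regeneration solution, 20 min detection. Luciferin formed from proluciferin substrate is quantified by luminescence.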

Assay [12] concerns the target Nuclear receptor subfamily 1 group I member 2 (Rattus norvegicus) (UniProt Q9R1A7). Nature of the assay: Rat pregnane X receptor (rPXR) activation by small molecules, qHTS assay (AID 1346983). Also: % is scaled to controls: 0 for no effect and ±100 for the full control effect; nearly all actives have a fitted effect of over 20% in size. To be noted: rPXR luciferase reporter cells, One-Glo luminescence, 24 h; max activation: hits give high values. Put shortly:
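Cell-based rPXR activation assay: rPXR cells, 2,000 per well, rested 5hr at 37 C, then exposed to compounds in DMSO for 24 hr at 37 C. Luciferase activity read by One-Glo luminescence after 30 min at room temperature.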

Assay [13] deals with Voltage-gated inwardly rectifying potassium channel KCNH2 (Homo sapiens) (UniProt Q12809). The assay is described as follows: Human Ether-a-go-go-Related Gene (hERG) channel small molecule antagonists: fluorescence cell-based qHTS assay (AID 1671200). Also: nearly all actives have a fitted effect of over 50% in size. Also: potency is read from the fitted curve at half-maximal effect. Put shortly:
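Cell line hERG-U2OS; dye FluxOR II, 1 h RT dark; Tl+ stimulus; ex 480/em 540 nm, read each second for 2 min.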

For assay [14], the target named is Nuclear receptor subfamily 1 group I member 2 (Homo sapiens) (UniProt O75469). Nature of the assay: CYP3A4 induction through human pregnane X receptor (PXR) by small molecules, qHTS assay (AID 1346984). Also: potency is read from the fitted curve at half-maximal effect; nearly all actives have a fitted effect of over 40% in size. An outline of the steps:
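DPX-2 HepG2 cells carrying a PXR response element and CYP3A4-promoter luciferase construct, treated with compounds 24 hr at 37C. Then P450-Glo CYP3A4 Luciferin-IPA substrate (3uM final) for 3 hr at 37C, One-Glo added, luminescence read.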

For assay [15] the target is unchanged. Nature of the assay: Human pregnane X receptor (PXR) activation by small molecules, qHTS assay (AID 1346985). Also: potency is read from the fitted curve at half-maximal effect; nearly all actives have a fitted effect of over 40% in size. Put shortly: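 DPX-2 cells (HepG2 co-transfected with a PXR response element and a CYP3A4-promoter luciferase construct) were seeded at 2,000 per well, rested 5 hr at 37C, then exposed to DMSO-dissolved compounds for 24 hr. Activation was read as luciferase luminescence.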

Unmarked numbers belong to inactive results. Inconclusive results are not listed. Active and inactive are the calls of the source. Calls follow the shape of the dose curve; as a rule, active = well fitted curve in the direction sought with a large enough effect in the repeat runs; inconclusive = weak or mixed curves; inactive = no such curve, though single readings can be large; an effect the other way counts as inactive or inconclusive.

Chain of Cytochrome P450 1A2 (Homo sapiens) (P05177 whole entry, looked up): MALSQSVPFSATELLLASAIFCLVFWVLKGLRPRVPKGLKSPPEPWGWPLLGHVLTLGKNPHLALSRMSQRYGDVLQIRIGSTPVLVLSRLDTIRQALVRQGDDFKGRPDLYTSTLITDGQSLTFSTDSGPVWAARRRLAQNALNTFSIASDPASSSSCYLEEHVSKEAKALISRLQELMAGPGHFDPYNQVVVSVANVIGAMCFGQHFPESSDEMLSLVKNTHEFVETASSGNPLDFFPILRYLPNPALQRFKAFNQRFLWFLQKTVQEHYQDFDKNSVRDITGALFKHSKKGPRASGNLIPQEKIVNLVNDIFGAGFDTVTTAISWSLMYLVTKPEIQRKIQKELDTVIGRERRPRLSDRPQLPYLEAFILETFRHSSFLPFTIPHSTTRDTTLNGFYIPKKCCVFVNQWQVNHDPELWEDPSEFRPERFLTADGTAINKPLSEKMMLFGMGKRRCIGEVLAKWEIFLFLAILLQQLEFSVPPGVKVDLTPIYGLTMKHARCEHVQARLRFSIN
Chain of Voltage-gated inwardly rectifying potassium channel KCNH2 (Homo sapiens) (Q12809 whole entry, looked up): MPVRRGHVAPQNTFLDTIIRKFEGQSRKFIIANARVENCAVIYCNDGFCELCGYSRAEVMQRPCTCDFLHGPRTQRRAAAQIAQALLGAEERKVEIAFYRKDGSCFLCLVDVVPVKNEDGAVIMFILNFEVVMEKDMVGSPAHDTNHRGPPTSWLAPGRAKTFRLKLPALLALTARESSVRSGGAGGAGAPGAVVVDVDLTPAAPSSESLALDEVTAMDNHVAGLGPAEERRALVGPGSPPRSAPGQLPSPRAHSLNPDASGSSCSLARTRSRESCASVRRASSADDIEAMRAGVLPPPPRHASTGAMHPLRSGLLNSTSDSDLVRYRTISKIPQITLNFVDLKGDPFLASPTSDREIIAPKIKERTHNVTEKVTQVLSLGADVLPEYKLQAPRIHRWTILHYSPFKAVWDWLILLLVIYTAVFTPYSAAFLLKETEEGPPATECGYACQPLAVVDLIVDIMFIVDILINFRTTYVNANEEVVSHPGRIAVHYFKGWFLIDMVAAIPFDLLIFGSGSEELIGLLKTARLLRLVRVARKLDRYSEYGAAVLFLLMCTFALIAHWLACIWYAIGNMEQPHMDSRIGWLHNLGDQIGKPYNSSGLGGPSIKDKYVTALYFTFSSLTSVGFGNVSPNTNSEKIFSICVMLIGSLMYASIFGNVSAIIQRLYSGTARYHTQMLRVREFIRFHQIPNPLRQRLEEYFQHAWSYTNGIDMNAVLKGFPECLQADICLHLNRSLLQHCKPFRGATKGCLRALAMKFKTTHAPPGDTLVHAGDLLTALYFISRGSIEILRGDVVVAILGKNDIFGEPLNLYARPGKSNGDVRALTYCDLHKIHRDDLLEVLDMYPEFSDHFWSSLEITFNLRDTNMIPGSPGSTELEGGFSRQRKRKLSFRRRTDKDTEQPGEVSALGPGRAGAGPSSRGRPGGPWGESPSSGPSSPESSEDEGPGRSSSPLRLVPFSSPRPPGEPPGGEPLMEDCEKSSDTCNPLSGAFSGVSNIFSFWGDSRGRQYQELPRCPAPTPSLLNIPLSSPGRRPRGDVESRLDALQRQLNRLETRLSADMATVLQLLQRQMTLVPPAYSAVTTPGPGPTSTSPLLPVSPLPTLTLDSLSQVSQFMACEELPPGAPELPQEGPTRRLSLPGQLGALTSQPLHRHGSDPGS
Chain of Cytochrome P450 2D6 (Homo sapiens) (P10635 whole entry, looked up): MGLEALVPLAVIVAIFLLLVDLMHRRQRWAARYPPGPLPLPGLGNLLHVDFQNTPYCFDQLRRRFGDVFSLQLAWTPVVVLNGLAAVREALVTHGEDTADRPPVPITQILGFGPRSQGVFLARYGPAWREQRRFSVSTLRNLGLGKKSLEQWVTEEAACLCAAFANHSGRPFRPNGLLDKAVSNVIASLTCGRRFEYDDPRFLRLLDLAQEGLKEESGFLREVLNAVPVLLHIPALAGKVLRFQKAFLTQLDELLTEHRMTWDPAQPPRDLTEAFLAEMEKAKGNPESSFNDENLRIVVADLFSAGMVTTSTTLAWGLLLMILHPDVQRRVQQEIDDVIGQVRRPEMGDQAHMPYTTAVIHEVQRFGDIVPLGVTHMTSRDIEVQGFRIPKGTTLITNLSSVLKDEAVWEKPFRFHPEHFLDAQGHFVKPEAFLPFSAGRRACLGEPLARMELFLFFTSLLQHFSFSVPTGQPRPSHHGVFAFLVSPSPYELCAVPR
Chain of Cytochrome P450 2C19 (Homo sapiens) (P33261 whole entry, looked up): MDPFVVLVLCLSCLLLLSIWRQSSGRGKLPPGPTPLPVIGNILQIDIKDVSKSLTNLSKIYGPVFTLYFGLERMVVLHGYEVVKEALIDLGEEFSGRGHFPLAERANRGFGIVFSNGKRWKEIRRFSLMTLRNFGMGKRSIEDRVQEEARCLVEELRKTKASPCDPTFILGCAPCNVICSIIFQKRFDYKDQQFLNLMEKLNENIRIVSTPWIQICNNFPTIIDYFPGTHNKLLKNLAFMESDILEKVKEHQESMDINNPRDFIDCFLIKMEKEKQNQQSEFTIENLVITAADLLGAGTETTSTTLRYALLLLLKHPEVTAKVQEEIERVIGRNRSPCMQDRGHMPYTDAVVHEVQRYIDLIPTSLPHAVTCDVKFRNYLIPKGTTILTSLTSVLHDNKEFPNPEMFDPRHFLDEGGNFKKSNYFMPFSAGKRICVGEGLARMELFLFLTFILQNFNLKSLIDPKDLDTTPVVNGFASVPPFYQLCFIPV
Chain of Cytochrome P450 2C9 (Homo sapiens) (P11712 whole entry, looked up): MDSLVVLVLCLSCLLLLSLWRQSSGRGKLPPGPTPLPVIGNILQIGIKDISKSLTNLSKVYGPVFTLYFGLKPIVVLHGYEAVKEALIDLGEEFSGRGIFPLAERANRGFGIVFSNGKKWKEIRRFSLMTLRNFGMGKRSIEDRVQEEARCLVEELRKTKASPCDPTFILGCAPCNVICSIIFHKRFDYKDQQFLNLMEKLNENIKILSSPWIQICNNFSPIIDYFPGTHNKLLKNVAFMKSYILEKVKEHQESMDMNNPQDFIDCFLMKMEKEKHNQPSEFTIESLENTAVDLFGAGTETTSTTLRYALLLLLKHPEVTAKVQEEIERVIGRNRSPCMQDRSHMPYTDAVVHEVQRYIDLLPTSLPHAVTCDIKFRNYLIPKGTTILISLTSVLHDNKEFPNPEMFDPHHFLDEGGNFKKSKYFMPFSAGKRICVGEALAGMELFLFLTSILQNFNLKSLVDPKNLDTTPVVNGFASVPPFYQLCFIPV
Chain of Cytochrome P450 3A4 (Homo sapiens) (P08684 whole entry, looked up): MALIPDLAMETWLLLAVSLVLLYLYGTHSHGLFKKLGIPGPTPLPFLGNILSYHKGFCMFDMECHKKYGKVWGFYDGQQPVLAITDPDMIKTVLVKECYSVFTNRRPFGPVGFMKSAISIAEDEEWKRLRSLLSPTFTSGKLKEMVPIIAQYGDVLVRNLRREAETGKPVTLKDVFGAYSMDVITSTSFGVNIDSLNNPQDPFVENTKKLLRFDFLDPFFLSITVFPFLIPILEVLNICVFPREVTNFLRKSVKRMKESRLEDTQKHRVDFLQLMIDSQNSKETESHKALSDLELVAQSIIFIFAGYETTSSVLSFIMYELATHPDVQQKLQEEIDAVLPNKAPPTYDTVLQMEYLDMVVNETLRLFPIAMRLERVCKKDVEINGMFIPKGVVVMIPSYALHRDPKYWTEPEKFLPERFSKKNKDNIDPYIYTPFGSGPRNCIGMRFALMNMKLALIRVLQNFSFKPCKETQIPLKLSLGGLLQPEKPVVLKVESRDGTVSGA
Chain of Nuclear receptor subfamily 1 group I member 2 (Rattus norvegicus) (Q9R1A7 whole entry, looked up): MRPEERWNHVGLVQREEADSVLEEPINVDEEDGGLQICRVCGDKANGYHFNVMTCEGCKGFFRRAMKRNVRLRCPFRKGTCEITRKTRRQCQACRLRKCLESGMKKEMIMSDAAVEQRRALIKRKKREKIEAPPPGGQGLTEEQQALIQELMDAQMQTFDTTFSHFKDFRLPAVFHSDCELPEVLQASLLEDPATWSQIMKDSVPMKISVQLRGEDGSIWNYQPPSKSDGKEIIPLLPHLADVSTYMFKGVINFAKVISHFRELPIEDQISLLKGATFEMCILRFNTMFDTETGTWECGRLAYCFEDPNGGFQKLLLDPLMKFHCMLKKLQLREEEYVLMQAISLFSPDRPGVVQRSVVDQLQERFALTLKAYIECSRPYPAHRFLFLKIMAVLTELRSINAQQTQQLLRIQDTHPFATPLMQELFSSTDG

For the compound `CC1CC(=O)NN=C1c1ccc(NCC(C)(C)NCC(O)COc2cc(Cl)ccc2C#N)cc1` (configuration not stated), the Potency result in assay [1], in assay [2], in assay [4] and in assay [9] was “inactive” each time. Also, the result in assay [3] was inactive. The Potency in assay [5] was 26.6 µM (active); in assay [6] it was 5.49 µM (active); in assay [7], 13.8 µM (active); in [8], 12.3 µM (active).

`CCCCC/C(=C\c1ccccc1)CO`: the Potency entry in assay [10], in [4], in assay [5] and in [11] was “inactive” each time. The Potency in [7] is 1.76 µM (active); in [8], 39.4 µM (active); in [9] it was 3.94 µM (active).

Take `C/C=C/C=C/CCCCCCCO`: the Potency result in assay [1] and in assay [4] was “inactive” throughout. The compound was classed as inactive in [3]. The Potency in assay [5] is 61.1 µM (active); in [7], 25.2 µM (active); in assay [8] it was 7.1 µM (active); in assay [11] it was 15.9 µM (active).

As for `CCc1cccc(N(C)C(N)=Nc2cccc3ccccc23)c1`, the Potency result in [1], in assay [2] and in assay [4] was “inactive” in each case. Further, the compound was called inactive in assay [3]. Also, in assay [12], the max activation was -1.24%.

In the case of `CN(C)CCOC1=Cc2ccccc2Sc2ccc(Cl)cc21`, the outcome in [3] was inactive. In addition, the Potency result in assay [4], in assay [5], in assay [7] and in assay [8] was “inactive” each time. Also, the Potency in assay [9] was 18.2 µM (active).

Regarding `Cc1nc2ccccn2c(=O)c1CCN1CCC(C(=O)c2ccc(F)cc2)CC1`, the Potency result in [1], in assay [2], in assay [4], in [5], in [7] and in assay [8] was “inactive” in each case. For the same compound, the Potency entry in assay [9] and in assay [11] was “inactive” each time. Besides, in assay [3], the result was inactive. Besides, in assay [6], the Potency was 4.36 µM (active).

`C=CC(C)(C)CC(=O)OC`: the compound was classed as inactive in assay [3]. The Potency in assay [5] was 68.8 µM (active); in [6] it was 63.5 µM (active); in assay [7], 35.7 µM (active); in assay [8], 35.7 µM (active); in assay [9] it was 20.1 µM (active); in assay [11], 63.5 µM (active).

Consider `O=C(CCC1CCN(Cc2ccccc2)CC1)c1ccc2c(c1)NCCCC2`, for which the Potency entry in [1], in assay [4], in assay [7], in [8], in assay [9] and in [11] was “inactive” each time. The Potency in assay [6] was 8.71 µM (active); in assay [13], 4.77 µM (active).

`Cc1ccc(Nc2nccc(N(C)c3ccc4c(C)n(C)nc4c3)n2)cc1S(N)(=O)=O`: the Potency result in assay [1], in [7], in [9] and in assay [13] was “inactive” in each case. The Potency in assay [2] is 26.6 µM (active); in [5] it was 2.66 µM (active); in assay [8], 15.5 µM (active). In [3], the compound was classed as inactive.

As for `NC(=O)Cn1c(=O)cc(CCN2CCN(c3nccc4sccc34)CC2)c2ccc(F)cc21`, the Potency result in assay [1], in assay [5], in [9] and in assay [13] was “inactive” throughout. For the same compound, the outcome in [3] was inactive. The Potency in assay [6] is 35.6 µM (active); in [8], 63.3 µM (active); in [11] it was 5.64 µM (active).

As to `COCCOC(=O)C1=C(C)NC(C)=C(C(=O)OC/C=C/c2ccccc2)C1c1cccc([N+](=O)[O-])c1` (configuration not stated), the Potency result in assay [1] and in assay [13] was “inactive” throughout. Further, the Potency is 26.6 µM (active) in assay [2]; 29.8 µM (active) in [4]; 10.6 µM (active) in [5]; 1.58 µM (active) in assay [14]; 1.58 µM (active) in assay [15]; 21.9 µM (active) in [6]. Further, the results for the Potency in assay [7], in [8] and in [9] were 1.55 µM (active), 0.195 µM (active) and 15.5 µM (active), respectively. For the same compound, the outcome in [3] was inactive.

Source of the values: PubChem BioAssay (Tox21).
